Activity calls are given as the source filed them. Rule for the calls: active = hit-call score of the fitted dose curve at least 0.9, where 1 is the maximum; inactive = score below 0.9.
Columns and labels:
[1] = biological target: Bile acid receptor (Homo sapiens) (UniProt Q96RI1); test: ATG_IR1_CIS: Attagene CIS-FACTORIAL HepG2 Assay for human Nuclear Receptor Subfamily 1 Group H Member 4 (NR1H4), IR1 submotif (AID 2282946); details: IR1 reporter transcription, actives raise or lower the signal
Sequence of Bile acid receptor (Homo sapiens) (Q96RI1 whole entry, looked up): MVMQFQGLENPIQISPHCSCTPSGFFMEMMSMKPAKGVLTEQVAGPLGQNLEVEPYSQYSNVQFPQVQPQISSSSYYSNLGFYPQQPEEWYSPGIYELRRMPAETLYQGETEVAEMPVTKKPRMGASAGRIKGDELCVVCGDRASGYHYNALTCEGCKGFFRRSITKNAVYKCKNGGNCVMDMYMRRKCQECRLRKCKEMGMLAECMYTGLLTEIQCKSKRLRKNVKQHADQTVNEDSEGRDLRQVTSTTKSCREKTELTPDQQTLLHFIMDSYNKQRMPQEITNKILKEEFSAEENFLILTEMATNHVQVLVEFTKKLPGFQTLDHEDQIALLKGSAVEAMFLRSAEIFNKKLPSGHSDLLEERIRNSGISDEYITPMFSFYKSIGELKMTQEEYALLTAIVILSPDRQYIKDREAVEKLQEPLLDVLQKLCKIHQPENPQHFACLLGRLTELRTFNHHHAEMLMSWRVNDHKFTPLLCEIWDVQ
How it was run: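 HepG2 cells transiently transfected with multiple cis-promoter-driven reporter units to measure endogenous transcription factor activity; 24 h exposure. Reporter mRNA read by RT-PCR, FAM labelling, HpaI digestion and capillary electrophoresis. Bidirectional fit versus DMSO.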

[2] = ATG_GRE_CIS: Attagene CIS-FACTORIAL HepG2 Assay for human Glucocorticoid Response Elements (GRE) (AID 2282947); details: HepG2 GRE cis-reporter, Attagene multiplex mRNA; actives raise or lower the signal
How it was run: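 Transiently transfected HepG2 cells carrying GRE cis-reporter units (endogenous TF activity) dosed 24 h; reporter mRNA quantified by RT-PCR, 6-FAM labelling, HpaI digestion and capillary electrophoresis. Bidirectional fit versus DMSO baseline.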

[3] = ATG_ISRE_CIS: Attagene CIS-FACTORIAL HepG2 Assay for human Interferon Regulatory Factor 1 (IRF1) binding to an Interferon-Stimulated Response Element (ISRE) (AID 2282948); details: HepG2 ISRE cis-reporter (Attagene), mRNA transcription readout; actives raise or lower the signal
How it was run: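 HepG2 cells transiently transfected with multiplexed cis-promoter reporter units; after 24 h compound exposure, reporter mRNA quantified by RT-PCR, FAM labelling, HpaI digestion and capillary electrophoresis. Bidirectional fit versus DMSO baseline.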

[4] = ATG_M_32_CIS: Attagene CIS-FACTORIAL HepG2 Assay for M32 Transcription Factor (Internal Marker) (AID 2282949); details: HepG2 Attagene cis-factorial M32 reporter, mRNA; actives raise or lower the signal;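 note: background control marker of the multiplexed CIS panel rather than a real target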
How it was run: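 HepG2 cells transiently transfected with multiplexed cis-regulated reporter units, dosed 24 h. Reporter mRNA quantified by RT-PCR, 6-FAM labelling, HpaI digestion and capillary electrophoresis; bidirectional fit vs DMSO.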

[5] = ATG_M_06_CIS: Attagene CIS-FACTORIAL HepG2 Assay for M06 Transcription Factor (Internal Marker) (AID 2282950); details: HepG2 Attagene CIS-FACTORIAL M06 internal marker reporter; actives raise or lower the signal
How it was run: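 One of many multiplexed endpoints: HepG2 reporter mRNA after 24 h dosing, detected by RT-PCR and capillary electrophoresis fluorescence; gain or loss of signal analysed against DMSO.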

[6] = biological target: Hepatocyte nuclear factor 6 (Homo sapiens) (UniProt Q9UBC0); test: ATG_HNF6_CIS: Attagene CIS-FACTORIAL HepG2 Assay for human Hepatocyte Nuclear Factor 6 (HNF6) (AID 2282952); details: HepG2 Attagene cis-factorial HNF6 reporter transcription; actives raise or lower the signal
Sequence of Hepatocyte nuclear factor 6 (Homo sapiens) (Q9UBC0 whole entry, looked up): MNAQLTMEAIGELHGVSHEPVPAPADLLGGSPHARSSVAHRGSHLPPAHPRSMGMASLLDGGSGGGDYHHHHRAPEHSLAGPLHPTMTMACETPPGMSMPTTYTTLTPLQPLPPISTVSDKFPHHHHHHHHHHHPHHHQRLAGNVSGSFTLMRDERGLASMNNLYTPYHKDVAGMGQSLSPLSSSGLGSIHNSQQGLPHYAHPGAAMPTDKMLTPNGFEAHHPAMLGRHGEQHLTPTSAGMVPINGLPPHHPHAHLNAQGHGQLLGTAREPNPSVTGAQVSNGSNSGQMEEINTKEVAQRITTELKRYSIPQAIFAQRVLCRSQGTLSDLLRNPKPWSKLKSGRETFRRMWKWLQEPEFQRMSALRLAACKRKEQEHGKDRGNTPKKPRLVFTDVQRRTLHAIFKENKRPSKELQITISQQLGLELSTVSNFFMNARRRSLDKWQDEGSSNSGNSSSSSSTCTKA
How it was run: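 Transiently transfected HepG2 cells expressing cis-regulated reporter transcription units were exposed to chemical for 24 h in a 24-well format. Reporter transcript abundance was determined by fluorescence capillary electrophoresis.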

[7] = biological target: Heat shock factor protein 1 (Homo sapiens) (UniProt Q00613); test: ATG_HSE_CIS: Attagene CIS-FACTORIAL HepG2 Assay for human Heat Shock Transcription Factor 1 (HSE) (AID 2282953); details: HepG2 HSE cis-reporter, Attagene RNA transcription; actives raise or lower the signal
Sequence of Heat shock factor protein 1 (Homo sapiens) (Q00613 whole entry, looked up): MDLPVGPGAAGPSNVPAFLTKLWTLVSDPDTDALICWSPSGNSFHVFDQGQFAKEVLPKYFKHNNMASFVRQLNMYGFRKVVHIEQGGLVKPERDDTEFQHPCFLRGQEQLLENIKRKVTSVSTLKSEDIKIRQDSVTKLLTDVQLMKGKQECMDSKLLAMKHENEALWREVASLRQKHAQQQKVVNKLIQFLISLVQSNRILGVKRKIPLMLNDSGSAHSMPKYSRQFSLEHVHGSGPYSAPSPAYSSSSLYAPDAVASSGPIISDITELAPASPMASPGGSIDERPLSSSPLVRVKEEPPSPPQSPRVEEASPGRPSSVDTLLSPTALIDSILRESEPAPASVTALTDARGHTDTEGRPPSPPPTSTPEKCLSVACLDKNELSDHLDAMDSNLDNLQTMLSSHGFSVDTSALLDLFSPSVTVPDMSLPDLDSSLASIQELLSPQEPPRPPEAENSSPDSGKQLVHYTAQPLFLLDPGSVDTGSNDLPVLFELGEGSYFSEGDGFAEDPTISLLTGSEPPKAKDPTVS
How it was run: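 Using HepG2 with transfected cis-driven reporter constructs, compound effects on endogenous factor activity are scored as reporter mRNA change at 24 h. Detection: RT-PCR, HpaI digestion, capillary electrophoresis; bidirectional fitting to DMSO.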

[8] = ATG_MRE_CIS: Attagene CIS-FACTORIAL HepG2 Assay for human Metal Responsive Element (MRE) (AID 2282954); details: HepG2 MRE cis-reporter transcription, Attagene multiplex; actives raise or lower the signal
How it was run: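 HepG2 cells transiently transfected with cis-element-driven reporter units; mRNA measured 24 h after dosing. Reporter transcripts quantified by RT-PCR, FAM labelling, HpaI digestion and capillary electrophoresis; bidirectional fit versus DMSO.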

[9] = ATG_PBREM_CIS: Attagene CIS-FACTORIAL HepG2 Assay for human Phenobarbital-responsive Enhancer Module (PBREM) (AID 2282955); details: HepG2 PBREM cis-reporter, Attagene multiplexed transcription; actives raise or lower the signal
How it was run: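 Readout: reporter mRNA, fluorescent RT-PCR fragments separated by capillary electrophoresis. System: HepG2 transiently transfected with cis-regulated reporter units. Exposure: 24 h. Analysis: bidirectional, DMSO baseline.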

[10] = biological target: Paired box protein Pax-6 (Homo sapiens) (UniProt P26367); test: ATG_Pax6_CIS: Attagene CIS-FACTORIAL HepG2 Assay for human Paired Box 6 (PAX6) (AID 2282956); details: HepG2 CIS-FACTORIAL PAX6 reporter transcription, RNA readout; actives raise or lower the signal
Sequence of Paired box protein Pax-6 (Homo sapiens) (P26367 whole entry, looked up): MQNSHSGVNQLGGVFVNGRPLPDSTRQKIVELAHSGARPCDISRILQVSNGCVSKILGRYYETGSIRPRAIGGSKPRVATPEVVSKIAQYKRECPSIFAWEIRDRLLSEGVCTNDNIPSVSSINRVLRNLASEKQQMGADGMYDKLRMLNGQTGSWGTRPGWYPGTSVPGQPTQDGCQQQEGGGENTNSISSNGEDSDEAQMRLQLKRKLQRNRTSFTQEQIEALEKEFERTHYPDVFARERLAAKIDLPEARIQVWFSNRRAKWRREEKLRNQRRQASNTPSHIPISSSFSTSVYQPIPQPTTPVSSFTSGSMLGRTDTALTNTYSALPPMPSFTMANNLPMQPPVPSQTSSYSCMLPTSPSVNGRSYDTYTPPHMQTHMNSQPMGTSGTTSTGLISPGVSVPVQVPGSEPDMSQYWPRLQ
How it was run: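 HepG2 cells transiently transfected with multiplexed cis-promoter reporter units (endogenous TF activity) were dosed for 24 h. Reporter mRNA was quantified by RT-PCR, 6-FAM labeling, HpaI digestion and capillary electrophoresis; bidirectional fitting versus DMSO baseline.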

[11] = ATG_PPRE_CIS: Attagene CIS-FACTORIAL HepG2 Assay for human Peroxisome Proliferator-activated Response Element (PPRE) (AID 2282958); details: HepG2 PPRE cis-element reporter, Attagene transcription factor profiling; actives raise or lower the signal
How it was run: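 After human HepG2 hepatoma cells were transiently transfected with cis-promoter reporter constructs, they were exposed to test chemicals for 24 hours. Reporter RNA was then reverse-transcribed, PCR-amplified, FAM-labeled, HpaI-digested and quantified by capillary electrophoresis.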

[12] = ATG_RORE_CIS: Attagene CIS-FACTORIAL HepG2 Assay for human RAR-related Orphan Receptor Element (RORE) (AID 2282959); details: HepG2 Attagene cis-factorial RORE reporter, mRNA; actives raise or lower the signal
How it was run: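 Measured here: transcript induction of a cis-regulated reporter in HepG2 cells transiently transfected via FuGene 6. After 24 h, RNA was processed by RT-PCR and fluorescent capillary electrophoresis; DMSO defined baseline activity.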

[13] = ATG_Sox_CIS: Attagene CIS-FACTORIAL HepG2 Assay for human SRY-box transcription factor (SOX) (AID 2282960); details: HepG2 Attagene cis-factorial SOX reporter, mRNA; actives raise or lower the signal
How it was run: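 Using transiently transfected HepG2 cells, reporter transcription driven by cis elements was assessed 24 h after dosing. Signal was fluorescence of capillary-separated RT-PCR products, with DMSO defining baseline activity.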

[14] = biological target: Transcription factor Sp1 (Homo sapiens) (UniProt P08047); test: ATG_Sp1_CIS: Attagene CIS-FACTORIAL HepG2 Assay for human Specificity Protein 1 (Sp1) (AID 2282961); details: HepG2 Sp1 cis-reporter transcription, actives raise or lower the signal
Sequence of Transcription factor Sp1 (Homo sapiens) (P08047 whole entry, looked up): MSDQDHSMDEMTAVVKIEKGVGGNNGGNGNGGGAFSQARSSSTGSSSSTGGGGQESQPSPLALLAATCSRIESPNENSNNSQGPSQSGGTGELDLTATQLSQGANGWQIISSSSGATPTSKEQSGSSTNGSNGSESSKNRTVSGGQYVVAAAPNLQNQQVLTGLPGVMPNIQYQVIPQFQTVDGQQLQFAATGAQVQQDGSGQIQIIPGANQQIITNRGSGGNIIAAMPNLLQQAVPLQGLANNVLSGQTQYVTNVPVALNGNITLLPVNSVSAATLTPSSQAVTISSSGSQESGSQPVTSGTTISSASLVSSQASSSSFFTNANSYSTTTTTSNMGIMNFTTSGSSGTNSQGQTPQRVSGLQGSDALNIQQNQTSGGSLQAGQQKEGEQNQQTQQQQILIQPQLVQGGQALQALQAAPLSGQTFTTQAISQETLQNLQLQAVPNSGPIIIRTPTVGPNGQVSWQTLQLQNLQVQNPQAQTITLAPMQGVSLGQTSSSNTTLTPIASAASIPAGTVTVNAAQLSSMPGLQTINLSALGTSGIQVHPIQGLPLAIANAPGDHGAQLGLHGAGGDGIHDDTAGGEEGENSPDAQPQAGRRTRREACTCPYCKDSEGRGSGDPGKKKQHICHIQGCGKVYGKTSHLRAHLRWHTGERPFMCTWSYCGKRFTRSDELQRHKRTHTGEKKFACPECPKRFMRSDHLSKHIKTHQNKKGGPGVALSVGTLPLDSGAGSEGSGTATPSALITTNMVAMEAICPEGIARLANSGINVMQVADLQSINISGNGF
How it was run: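 After transient transfection of HepG2 cells with cis-promoter reporter units and 24 h chemical treatment, reporter transcripts were quantified by RT-PCR and capillary electrophoresis fluorescence. Gain- and loss-of-signal fitted against DMSO.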

[15] = ATG_SREBP_CIS: Attagene CIS-FACTORIAL HepG2 Assay for human Sterol Regulatory Element Binding (SREBP) (AID 2282962); details: HepG2 Attagene cis-factorial SREBP reporter, mRNA; actives raise or lower the signal
How it was run: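 HepG2 cells transiently transfected with multiplexed cis-element reporter units report endogenous transcription factor activity. After 24 h of chemical exposure, reporter mRNA was quantified by RT-PCR, 6-FAM labelling, HpaI digestion and capillary electrophoresis; bidirectional fits used DMSO as baseline.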

[16] = biological target: Signal transducer and activator of transcription 3 (Homo sapiens) (UniProt P40763); test: ATG_STAT3_CIS: Attagene CIS-FACTORIAL HepG2 Assay for human Signal Transducer and Activator of Transcription 3 (STAT3) (AID 2282963); details: HepG2, Attagene cis-factorial STAT3 reporter transcription; actives raise or lower the signal
Sequence of Signal transducer and activator of transcription 3 (Homo sapiens) (P40763 whole entry, looked up): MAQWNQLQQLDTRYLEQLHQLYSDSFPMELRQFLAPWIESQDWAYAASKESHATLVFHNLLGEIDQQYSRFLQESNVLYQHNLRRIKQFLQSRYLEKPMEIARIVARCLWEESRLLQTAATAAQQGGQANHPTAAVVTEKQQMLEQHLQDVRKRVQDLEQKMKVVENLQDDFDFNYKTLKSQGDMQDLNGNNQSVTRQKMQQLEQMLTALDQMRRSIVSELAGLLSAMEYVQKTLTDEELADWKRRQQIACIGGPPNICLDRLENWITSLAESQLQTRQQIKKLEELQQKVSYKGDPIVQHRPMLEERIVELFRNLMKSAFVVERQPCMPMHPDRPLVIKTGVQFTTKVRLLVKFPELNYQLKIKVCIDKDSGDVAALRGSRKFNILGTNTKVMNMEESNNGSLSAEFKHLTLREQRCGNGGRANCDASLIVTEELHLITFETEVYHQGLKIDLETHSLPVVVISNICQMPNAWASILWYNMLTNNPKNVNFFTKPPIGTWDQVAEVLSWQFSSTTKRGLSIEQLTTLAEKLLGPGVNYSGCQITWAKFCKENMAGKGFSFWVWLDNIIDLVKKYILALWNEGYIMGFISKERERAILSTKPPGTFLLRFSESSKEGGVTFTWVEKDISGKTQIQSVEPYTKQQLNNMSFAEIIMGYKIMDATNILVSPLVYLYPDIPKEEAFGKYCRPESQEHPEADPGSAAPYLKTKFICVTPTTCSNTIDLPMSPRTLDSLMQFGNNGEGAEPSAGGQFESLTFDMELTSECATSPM
How it was run: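 HepG2 cells transiently transfected with multiple cis-element-driven reporter units report endogenous transcription factor activity. After 24 h compound exposure, reporter mRNA is measured by RT-PCR, 6-FAM labelling, HpaI digestion and capillary electrophoresis. Fitted bidirectionally versus DMSO.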

[17] = ATG_TA_CIS: Attagene CIS-FACTORIAL HepG2 Assay for human TA Basal Promoter (AID 2282964); details: HepG2 Attagene CIS-factorial TA basal promoter reporter; actives raise or lower the signal
How it was run: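 Transient MRTU transfection of HepG2 preceded 24 h compound exposure. Reporter mRNA levels were then read by RT-PCR with capillary electrophoresis, and this background-control endpoint was fitted bidirectionally to DMSO.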

[18] = ATG_TCF_b_cat_CIS: Attagene CIS-FACTORIAL HepG2 Assay for human T-Cell-Factor with beta-catenin (TCF/b-cat) (AID 2282965); details: HepG2 TCF/beta-catenin cis-reporter transcription, actives raise or lower the signal
How it was run: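 Cells of the HepG2 line carry transiently transfected reporter units whose promoters respond to endogenous factors. Twenty-four hours post-dosing, reporter mRNA induction is measured by fluorescent RT-PCR and capillary electrophoresis, with DMSO as baseline.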

[19] = biological target: Hypoxia-inducible factor 1-alpha (Homo sapiens) (UniProt Q16665); test: ATG_HIF1a_CIS: Attagene CIS-FACTORIAL HepG2 Assay for human Hypoxia Inducible Factor 1 (HIF1A) (AID 2282951); details: HepG2 Attagene cis-factorial HIF1a reporter transcription; actives raise or lower the signal
Sequence of Hypoxia-inducible factor 1-alpha (Homo sapiens) (Q16665 whole entry, looked up): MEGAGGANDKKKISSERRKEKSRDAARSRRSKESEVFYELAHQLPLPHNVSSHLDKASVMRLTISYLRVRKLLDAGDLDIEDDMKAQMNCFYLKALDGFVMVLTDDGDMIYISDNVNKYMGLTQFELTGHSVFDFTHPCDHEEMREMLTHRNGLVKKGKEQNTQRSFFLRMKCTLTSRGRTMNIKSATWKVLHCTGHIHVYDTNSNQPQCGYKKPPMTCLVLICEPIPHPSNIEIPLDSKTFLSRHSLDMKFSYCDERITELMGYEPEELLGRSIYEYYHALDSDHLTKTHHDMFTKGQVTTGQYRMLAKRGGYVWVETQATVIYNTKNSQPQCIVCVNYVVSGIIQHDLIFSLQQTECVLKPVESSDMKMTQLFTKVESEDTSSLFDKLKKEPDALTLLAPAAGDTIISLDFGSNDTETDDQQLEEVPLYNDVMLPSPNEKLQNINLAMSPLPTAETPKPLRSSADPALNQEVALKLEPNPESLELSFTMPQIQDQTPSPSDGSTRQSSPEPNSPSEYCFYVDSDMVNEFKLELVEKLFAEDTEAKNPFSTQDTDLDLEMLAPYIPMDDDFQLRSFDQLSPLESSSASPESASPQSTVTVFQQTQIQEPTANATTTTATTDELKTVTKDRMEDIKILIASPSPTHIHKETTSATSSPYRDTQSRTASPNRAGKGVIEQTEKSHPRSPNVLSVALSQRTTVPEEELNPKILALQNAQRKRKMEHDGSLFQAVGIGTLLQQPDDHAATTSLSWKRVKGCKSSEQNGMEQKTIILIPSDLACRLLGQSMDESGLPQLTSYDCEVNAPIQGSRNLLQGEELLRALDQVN
How it was run: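 Endogenous-TF cis reporter readout, human HepG2 cells, 24 h incubation; mRNA detected via RT-PCR and capillary electrophoresis fluorescence; DMSO-normalised bidirectional fitting.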

[20] = ATG_PXRE_CIS: Attagene CIS-FACTORIAL HepG2 Assay for human Pregnane X Receptor Element (PXRE) (AID 2282957); details: HepG2 Attagene CIS-FACTORIAL PXRE reporter, mRNA; actives raise or lower the signal
How it was run: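 Cis-element reporter mRNA in human hepatoma HepG2 cells is measured 24 h post-dosing by RT-PCR, primer-extension labeling and capillary electrophoresis; gain or loss of signal is fitted relative to DMSO.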

Measured: AC50

CCCCC(CC)COP(=O)(Oc1ccccc1)Oc1ccccc1 (centres undefined)
active: [1] 25.6 µM | [7] 72 µM | [8] 50.1 µM | [10] 100 µM | [11] 37.7 µM | [14] 126 µM | [15] 35.4 µM | [17] 55.3 µM
not listed: [19] | [20]
inactive: all other assays above

CSC(C)(C)C=NO
not listed: [1] | [11] | [15] | [18]
inactive: all other assays above

O=C(O)C(Cl)Cl
not listed: [1] | [9] | [18]
inactive: all other assays above

c1ccc(OP(Oc2ccccc2)Oc2ccccc2)cc1
not listed: [1] | [11] | [18] | [20]
inactive: all other assays above

Nc1ccc2ccccc2c1
not listed: [1] | [2] | [11] | [15] | [19]
inactive: all other assays above

CCCCc1ccccc1
not listed: [7] | [15] | [19]
inactive: all other assays above

CCCCN(CCCC)SN(C)C(=O)Oc1cccc2c1OC(C)(C)C2
active: [20] 8.93 µM
not listed: [1] | [11] | [18] | [19]
inactive: all other assays above

CCOS(=O)(=O)OCC
not listed: [1] | [7] | [19]
inactive: all other assays above

CCC1(c2ccccc2)C(=O)N=C(O)NC1=O (centres undefined)
active: [20] 100 µM
not listed: [1] | [2] | [11] | [19]
inactive: all other assays above

O=[N+]([O-])c1ccccc1
not listed: [1] | [7] | [9] | [11] | [19]
inactive: all other assays above

CCC(C)(C)c1ccc(O)cc1
active: [1] 33.4 µM | [20] 9.13 µM | [15] 20 µM
not listed: [9] | [11] | [19]
inactive: all other assays above

CCOP(=S)(Oc1ccc([N+](=O)[O-])cc1)c1ccccc1 (centres undefined)
active: [15] 27.2 µM
not listed: [1] | [2] | [7] | [11] | [12] | [18] | [20]
inactive: all other assays above

CO/N=C(/C(=O)OC)c1ccccc1COc1ccccc1C
active: [7] 150 µM | [8] 100 µM | [10] 70.1 µM | [20] 4.57 µM | [12] 36.5 µM
not listed: [11] | [15] | [18] | [19]
inactive: all other assays above

CC(Cl)(Cl)C(=O)O
not listed: [1] | [9] | [18]
inactive: all other assays above

c1cc2c3c(cccc3c1)CC2
not listed: [1] | [15] | [19]
inactive: all other assays above

Cc1ccc([N+](=O)[O-])cc1C
not listed: [2]
inactive: all other assays above

CC(Cc1ccc(OCC(=O)O)cc1)NCC(O)c1csc(C(F)(F)F)n1 (centres undefined)
not listed: [1] | [11] | [18]
inactive: all other assays above

— PubChem BioAssay (EPA / NIEHS)
